# Reference: PubChem BioAssay (NCI)
# The panel holds about 83,000 compounds, 20% with a hit somewhere; the sample as a whole holds those more often.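 Values shown are percent growth following 48 h exposure of cells in 96-well plates to a single concentration of compound; below 10 was considered active.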 Unmarked numbers belong to inactive results. Calls of active or inactive are those of the source.
# Experiments:
# Assay in all cases: NCI-60 one-dose screen, 48 h (100 = growth as untreated, 0 = no growth, -100 = all killed)
# Conditions in all cases: 10 µM unless noted
# HCT-15 colon = test system: HCT-15 colon
# HT29 colon = test system: HT29 colon
# SNB-75 CNS = test system: SNB-75 CNS
# SNB-19 CNS = test system: SNB-19 CNS
# U251 CNS = test system: U251 CNS
# PC-3 prostate = test system: PC-3 prostate
# SK-MEL-5 melanoma = test system: SK-MEL-5 melanoma
# UACC-62 melanoma = test system: UACC-62 melanoma
# LOX IMVI melanoma = test system: LOX IMVI melanoma
# SK-MEL-28 melanoma = test system: SK-MEL-28 melanoma
SMILES,growth (HCT-15 colon),growth (HT29 colon),growth (SNB-75 CNS),growth (SNB-19 CNS),growth (U251 CNS),growth (PC-3 prostate),growth (SK-MEL-5 melanoma),growth (UACC-62 melanoma),growth (LOX IMVI melanoma),growth (SK-MEL-28 melanoma)
COc1cc(/C=C/c2cc(/C=C/c3ccc(O)c(OC)c3)n(C(=O)Nc3ccc(F)cc3)n2)ccc1O,10.6%,-41.8% (active),26.9%,20.2%,13.4%,9.01% (active),-8.36% (active),2.01% (active),4% (active),16.7%
N=C(N)c1ccc(-c2ccc(-c3ccc(Cl)cc3Cl)s2)cc1F,-75.7% (active),-29.4% (active),20.7%,-34.3% (active),-52.1% (active),-14.1% (active),50.8%,-54% (active),-89.9% (active),83.7%
CCCCCCCC/C=C\CCCCCCCCOc1ccccc1CC(=O)NCC[N+]1(C)CCCCC1,102%,9.78% (active),49.3%,52.6%,39%,3.49% (active),86.5%,53.8%,75.7%,84.2%
CCn1c2ccc(O)cc2c2c(C)c3c[n+](C(C)C)ccc3c(C)c21,67.7%,54.8%,49.8%,7.71% (active),13.5%,61%,57.1%,15.1%,30.9%,22.8%
Cn1c(=O)c2c(c3ccccc31)OC(N)=C(C#N)C21C(=O)c2ccccc2C1=O,96.1%,102%,76.8%,88.2%,101%,80.8%,94.9%,89.8%,97.5%,104%
CC(=O)Nc1c(Cl)cc(Cl)c2c1Cc1cc([N+](=O)[O-])ccc1-2,89.7%,81.4%,58%,99.8%,74.3%,81.2%,103%,102%,76.8%,100%
CCCCCn1sc(=O)n(Cc2ccc(CNC(=O)OCc3ccc4c(Cl)cc(Cl)c(O)c4n3)cc2)c1=O,17.1%,110%,82.1%,48.6%,39.7%,61.1%,48.7%,40.4%,51.8%,56%
Cc1ccc(/C=C2\CN(C(=O)C(Cl)Cl)C/C(=C\c3ccc(C)cc3)C2=O)cc1,-39.2% (active),-5.72% (active),-30.2% (active),-53.7% (active),-94.9% (active),-49.3% (active),-81.8% (active),-67.2% (active),-92.2% (active),-56.1% (active)
COc1ccc(Cc2cnc(NC(=O)c3sc4ccccc4c3Cl)s2)cc1,15.9%,8.15% (active),9.6% (active),50.7%,20.8%,31.5%,27.8%,35.7%,45.9%,62.1%
Oc1c(I)cc(-c2nc3ccccc3s2)cc1CN(Cc1ccccn1)Cc1ccccn1,22%,21.3%,40.1%,20.9%,8.16% (active),28.3%,-78.3% (active),10.5%,3.14% (active),37.5%
COc1ccc(NC(=O)c2sc3nc4c(cc3c2N)CCCC4)cc1,28.6%,0.414% (active),17.3%,34.7%,22.6%,26.9%,5.04% (active),43%,35.8%,62.3%
O=C(N=Nc1c(O)[nH]c2ccccc12)Nc1ccc(Cl)cc1,87.3%,93.5%,101%,89.3%,100%,89.8%,90.7%,75.7%,86.5%,91.5%
C[C@H]1[C@H](C)CC[C@]2(C(=O)O)CC[C@]3(C)C(=CC[C@@H]4[C@@]5(C)C[C@@H](Cc6cn([C@@H]7O[C@H](CO)[C@@H](O)[C@H](O)[C@H]7O)nn6)[C@H](O)C(C)(C)[C@@H]5CC[C@]43C)[C@H]12,102%,98.4%,88%,98.8%,92.9%,89.8%,94.2%,98.4%,99%,101%
COC(=O)C1=Nc2ccc(F)cc2/C1=C\c1sc(Nc2ccc(O)cc2)nc1O,74.3%,106%,33.8%,45.7%,46.4%,52.1%,60.3%,34.3%,64%,66.1%
O=C(CBr)CN1C(=O)c2ccccc2C1=O,110%,99.9%,93.5%,115%,101%,102%,111%,102%,94.7%,101%
COc1ccc(C2=Nc3c(N)ncnc3NC(c3cccc(Nc4ccnc5cc(C(F)(F)F)ccc45)c3)C2)cc1 (stereo not given),32.4%,42.6%,56.7%,68.2%,54.5%,42.2%,51.8%,76.1%,61.8%,84%
O=C1c2cccnc2C(=O)c2c1c(C(=O)OCCCN1CCCCC1)c1ccccn21,-55.5% (active),-24.2% (active),-88.7% (active),-38.2% (active),-31% (active),-18.2% (active),-96.2% (active),-51.2% (active),-67.2% (active),-20.3% (active)
Cc1ccc(C)c2c1C(O)(C#Cc1ccccc1)c1ccccc1C2(O)C#Cc1ccccc1 (stereo not given),27.7%,38.9%,48.3%,70.4%,34.3%,29.4%,36.8%,53.4%,42.5%,80.4%
CCC/C(=N\NC(N)=O)C(OC)OC,105%,97.8%,67.9%,102%,92.3%,97%,100%,100%,84.4%,96.4%
Cc1cc(N2CCCCC2)nc(N2CCN(CC(=O)Nc3ccc4c(ccn4Cc4ccccc4)c3)CC2)n1,48.1%,12.4%,66.4%,70%,40.3%,38.7%,57.6%,56.5%,60.7%,73.7%
Cn1cc(-c2csc(-c3cn(C(=O)OC(C)(C)C)c4ccccc34)n2)c2ccnc(Cl)c21,39.1%,35.4%,46.8%,89.1%,34.1%,40.5%,81.4%,78.2%,52.8%,81.2%
COc1cc2nc(Nc3cccc(F)c3)nc(Nc3cc(C)[nH]n3)c2cc1OC,-78.6% [20 µM] (active),-54.9% [20 µM] (active),-97.5% [20 µM] (active),-89.2% [20 µM] (active),-55.5% [20 µM] (active),-81% [20 µM] (active),-90.1% [20 µM] (active),-95.7% [20 µM] (active),-82.3% [20 µM] (active),-99.3% [20 µM] (active)
COc1cccc(/C=C2\COc3ccc(O)cc3C2=O)c1,40.6%,37.8%,82.4%,65.6%,45.1%,76.8%,96.6%,63.3%,18.7%,108%
Cc1c(Cl)cccc1C(=O)Nc1nc2c(s1)CN(C(=O)Nc1cccc(C(F)(F)F)c1)CC2,11.8%,1.39% (active),6.15% (active),36.7%,22.2%,6.43% (active),2.35% (active),27.8%,18.9%,44.4%
COc1ccc(C(c2cc(OC)c(OC)c(OC)c2)N2CCN(Cc3ccccc3)CC2)cc1 (stereo not given),47.6%,28.3%,92.4%,70%,62.8%,59.3%,52.6%,49.4%,67%,78.3%
O=C(c1ccc(F)c(Cl)c1)N1c2ccccc2Sc2ccccc21,27.2%,36.2%,68.6%,77%,39.4%,40.3%,34.4%,25.7%,41.2%,61.7%
